# Source: paper PMC4336329 (PLoS ONE, 2015)
# Among all 310,000 compounds or so, about 14,000 (4.5%) showed an effect of 50% or more. Effects have a minus sign here. Only a selection was taken, and strong results are over-represented in it overall.
# Target: human ether-à-go-go-related gene (hERG) potassium channel (human, UniProt Q12809)
# Assay: primary screen, population patch clamp on CHO cells stably expressing hERG; higher = less effect of the substance
# 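Note: peak tail current of the secondary pulse compared with the same well before compound.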
# Sequence of human ether-à-go-go-related gene (hERG) potassium channel (Q12809 whole entry, looked up): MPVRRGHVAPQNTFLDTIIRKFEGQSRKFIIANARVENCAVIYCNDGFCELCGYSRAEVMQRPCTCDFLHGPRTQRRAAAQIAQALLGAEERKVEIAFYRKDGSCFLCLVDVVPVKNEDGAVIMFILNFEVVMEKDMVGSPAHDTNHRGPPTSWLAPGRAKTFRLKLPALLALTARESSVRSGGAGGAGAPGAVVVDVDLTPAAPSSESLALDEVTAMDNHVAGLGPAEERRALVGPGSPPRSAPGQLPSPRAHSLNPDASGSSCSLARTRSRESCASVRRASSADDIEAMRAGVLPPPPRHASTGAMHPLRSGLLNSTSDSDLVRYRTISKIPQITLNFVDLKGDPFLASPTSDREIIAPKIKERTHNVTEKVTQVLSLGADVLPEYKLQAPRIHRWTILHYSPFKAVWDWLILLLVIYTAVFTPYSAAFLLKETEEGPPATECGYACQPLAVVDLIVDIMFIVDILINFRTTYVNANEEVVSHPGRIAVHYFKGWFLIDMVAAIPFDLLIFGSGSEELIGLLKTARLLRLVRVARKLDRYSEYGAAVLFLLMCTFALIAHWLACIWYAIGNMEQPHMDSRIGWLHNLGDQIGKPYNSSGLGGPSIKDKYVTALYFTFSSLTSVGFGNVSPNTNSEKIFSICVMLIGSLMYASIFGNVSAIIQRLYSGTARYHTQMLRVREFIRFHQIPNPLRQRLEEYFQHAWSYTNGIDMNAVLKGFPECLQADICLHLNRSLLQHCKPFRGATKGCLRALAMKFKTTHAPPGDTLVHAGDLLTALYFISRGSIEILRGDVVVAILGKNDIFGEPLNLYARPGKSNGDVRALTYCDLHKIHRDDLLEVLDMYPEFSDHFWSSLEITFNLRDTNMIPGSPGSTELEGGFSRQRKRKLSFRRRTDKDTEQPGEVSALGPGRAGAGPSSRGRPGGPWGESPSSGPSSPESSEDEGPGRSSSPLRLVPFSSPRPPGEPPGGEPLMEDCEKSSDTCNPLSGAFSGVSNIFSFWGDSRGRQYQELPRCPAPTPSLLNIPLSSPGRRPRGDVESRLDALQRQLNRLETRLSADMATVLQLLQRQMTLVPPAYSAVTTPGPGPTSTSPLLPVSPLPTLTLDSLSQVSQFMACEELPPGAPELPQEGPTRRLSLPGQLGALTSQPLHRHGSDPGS
row,SMILES,"hERG current change (%, negative = inhibition) at 10uM [%]"
1,CCCC(=O)N1CCN(Cc2ccc3c(c2)OCO3)CC1,-3.83
2,O=C(CSc1ccccc1)Nc1nccs1,-3.78
3,CC[N+](C)(CC)CC(O)COCC1COc2ccccc2O1.[I-] (stereo not shown),1.73
4,CC1CC(C)CN(C(=S)SCc2nc(N)nc(Nc3ccccc3)n2)C1 (stereo not shown),-6.04
5,CC1(C)CC(=O)C(C=NCC2CCN(C(=S)Nc3cccc(Cl)c3)CC2)=C(O)C1,-62.4
6,ClCc1ncc(-c2ccc(Cl)cc2)o1,33.5
7,O=C(c1cc(-c2ccc(Cl)cc2)nc2ccccc12)N1CCC1,-59.7
8,CCn1cc(C(=O)NCc2ccco2)c(=O)c2cc(F)c(N3CCN(C(=O)c4ccco4)CC3)cc21,-26.4
9,O=C(Nc1ccccc1N1CCOCC1)c1ccc(Cl)c(S(=O)(=O)NCc2ccco2)c1,-51.8
10,CC[C@]12CCCN3CCc4c(n(c5ccccc45)[C@@](O)(C(=O)OC)C1)[C@@H]32,-80.9
11,Cc1ccn2c(NC(=O)c3cccs3)c(-c3ccccc3)nc2c1,-0.701
12,CCN1CCc2c(sc(NC(=O)CN3C(=O)c4ccccc4C3=O)c2C(N)=O)C1.Cl,-36.6
13,Cc1ccc(OCCNC(=O)/C=C/c2ccccc2)cc1C,-8.32
14,O=C(COc1ccccc1)NCCSCc1ccc(Cl)cc1,-12.6
15,Cc1cccc(N2CC(C(=O)Nc3nnc(SCC(=O)Nc4cc(C)on4)s3)CC2=O)c1 (stereo not shown),23
16,CCOc1ccc(NC(=O)CN2CC(c3ccccc3)CC2=O)cc1 (stereo not shown),-19.9
17,CC(=O)N1CCCc2ccccc21,15.5

row,SMILES,"hERG current change (%, negative = inhibition) at 10uM [%]"
1,CCOC(=O)C1(CCCc2ccccc2)CCN(C(=O)c2cc(C)nn2CC)CC1,-57.8
2,Cc1ccc(-c2nnc(N3CCN(C(=O)c4ccco4)CC3)c3ccccc23)cc1,-75.2
3,CCOc1ccc(NS(=O)(=O)c2cc(C(=O)N3CCN(C(C)=O)CC3)ccc2Cl)cc1,12.6
4,FC(F)(F)c1cccc(Cc2noc(CN3CCC(c4ccncc4)CC3)n2)c1,-66.2
5,O=C(CN(c1ccccc1)S(=O)(=O)c1ccccc1[N+](=O)[O-])Nc1cccnc1,-21.1
6,COc1cccc(NC(=O)CN(C)C(=O)c2cc(C)oc2C)c1,6.56
7,Cc1nc(NC(=O)CSc2nnc(Cn3nnc4ccccc43)n2C)sc1C,0.783
8,O=C(NNc1nc(-c2ccccc2)cs1)c1ccccc1,3.27
9,COc1ccc(/C=N\NC(=O)c2ccccc2F)cc1COc1ccc(F)cc1F,11.7
10,CC1(C)CC2CC(C)(CN2S(=O)(=O)c2cccc(C(=O)OCC(N)=O)c2)C1 (stereo not shown),-7.62
11,CC(C)CNC(=S)N1CCC(Cc2ccccc2)CC1,-40.1
12,O=C(Nc1ccc(F)c(Cl)c1)c1ccc2c(=O)n3c(nc2c1)CCCCC3,-36.6
13,Cn1c(=O)cc(OCC(=O)N2CCN(c3ccccc3F)CC2)c2ccccc21,-17.5
14,CCN(CC)CCn1c2ccccc2c2nc(C)sc21,-30.6
15,COc1ccc(C2CC(c3ccc(F)cc3)Nc3nc(N)nn32)cc1 (stereo not shown),-27
16,Cc1cccc(NC(=O)CS(=O)(=O)Cc2ccccc2)n1,2.58
17,CCc1ccc(C(=O)NC(=S)NCc2cccnc2)cc1,-40.7
